The values below come from PubChem BioAssay AID488969 (Vanderbilt High Throughput Screening Facility, 2010).

SMILES strings stand for the structures. Over roughly 110,000 compounds, “z-score” has its median near -0.1; the highest 2% begin near 2. The sample holds the highest values, similar compounds and a random draw of the others, so the mix is not that of the screen. Calls of active or inactive are those of the source.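 The calls were made as follows: active = z-score in the third read window above 3 or below -3; inactive = the rest.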

In this assay the target is Metabotropic glutamate receptor 8 (Rattus norvegicus) (UniProt P70579). The assay is described as follows: rat mGluR8 modulators via GIRK flux, primary screen, cell-based, thallium flux, HTS (AID 488969). Particulars: HEK293 rat mGluR8, GIRK (G protein-gated inwardly rectifying potassium channel) thallium flux, FluoZin2; at 10 µM; stronger effect = higher value; submaximal glutamate (EC20) added with thallium.
Chain of Metabotropic glutamate receptor 8 (Rattus norvegicus) (P70579 whole entry, looked up): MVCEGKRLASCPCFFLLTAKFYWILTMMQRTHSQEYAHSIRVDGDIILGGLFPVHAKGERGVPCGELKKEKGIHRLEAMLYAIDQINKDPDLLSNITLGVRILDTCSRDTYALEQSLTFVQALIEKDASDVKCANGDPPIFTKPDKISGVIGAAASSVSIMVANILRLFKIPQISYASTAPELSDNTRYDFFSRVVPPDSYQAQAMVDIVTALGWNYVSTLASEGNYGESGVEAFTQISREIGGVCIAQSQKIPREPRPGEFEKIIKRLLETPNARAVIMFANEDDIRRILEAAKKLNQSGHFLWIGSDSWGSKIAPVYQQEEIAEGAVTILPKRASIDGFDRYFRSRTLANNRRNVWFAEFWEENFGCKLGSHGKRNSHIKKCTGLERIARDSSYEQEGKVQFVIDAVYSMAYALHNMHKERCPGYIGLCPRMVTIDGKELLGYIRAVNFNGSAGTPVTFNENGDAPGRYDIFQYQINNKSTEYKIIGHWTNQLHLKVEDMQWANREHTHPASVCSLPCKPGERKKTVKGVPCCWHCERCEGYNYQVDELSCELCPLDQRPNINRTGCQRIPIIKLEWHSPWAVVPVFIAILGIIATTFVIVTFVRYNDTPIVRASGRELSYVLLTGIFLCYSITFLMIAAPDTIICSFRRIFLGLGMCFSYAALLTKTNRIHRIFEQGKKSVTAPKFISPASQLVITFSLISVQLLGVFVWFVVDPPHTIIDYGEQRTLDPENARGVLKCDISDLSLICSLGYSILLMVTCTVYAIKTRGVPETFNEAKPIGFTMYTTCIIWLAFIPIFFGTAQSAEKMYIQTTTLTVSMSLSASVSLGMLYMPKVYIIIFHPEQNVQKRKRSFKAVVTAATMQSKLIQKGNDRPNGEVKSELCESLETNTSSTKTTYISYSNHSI
`CCN(CCNC(=O)C1CCN(Cc2nc(-c3ccc(Cl)cc3)oc2C)CC1)c1ccccc1`: the z-score is 1.3.
As for `CSc1nc(C)cc(C)c1S(=O)(=O)c1ccccc1C`, the figure is -0.374.
With `Cc1cc(C)c(C)c(OCCCn2ccnc2)c1`, the z-score was -0.369.
For `O=C1NC(=O)C(=C2CCCCCC2)S1` the value was 0.367; for `O=C(Cn1nnc(-c2ccccc2NC(=O)c2ccccc2)n1)Nc1ccc2c(c1)OCCO2`, 0.418; for `CC1CCCC(C)N1CCCNC(=O)c1cc2c(=O)n(C)c3ccccc3c2n1C` (stereo not drawn), 2.79.
As for `CCOC(=O)c1ccc(-n2c(C)ccc2C)cc1`, the figure is -0.201; as for `Cc1ccc(/C=N/n2c(C3CCCCC3)n[nH]c2=S)s1`, 0.644.
For `CC(C)N1C(=S)SC(C)(C)C1NO` (stereo not drawn) the value was -0.154; for `CC(C)Cn1cnc2sc3c(c2c1=N)CCCC3`, 3.07 (active).
`CCc1ccc(-c2nc(NC(=S)NC(=O)c3cccs3)sc2C)cc1` came in with a z-score of 0.595.
As for `O=C(Cn1c(SCc2ccccc2)nc2ccccc21)N1CCOCC1`, the z-score is -0.096.
`CC1(C)Cc2ccccc2C(=O)N1` showed a z-score of 0.0959.
As for `COCCCNCCOCCSc1ccc(Cl)cc1`, the figure is 0.918.
For `CC12CNCC(C)(CN(C(c3ccccc3)c3ccccc3)C1)C2` the value was 1.25; for `CCCC(=O)Nc1sc2c(c1C(=O)OC)C(C(=O)OC)CC2` (stereo not drawn), -0.0731; for `C=CCc1cccc2cc(C(=O)N(C)C)c(=O)oc12`, 0.176.
As for `COc1ccc(OCCn2nnc(-c3ccc(Cl)cc3)n2)cc1`, the figure is 0.195; as for `COc1cccc(C2=NN(C(=O)c3ccccc3)C(O)(C(F)(F)F)C2)c1` (stereo not drawn), 2.79.
Compound `Cc1ccc(NC(=O)C2CCCN2S(=O)(=O)c2cccc3cccnc23)cc1F` (stereo not drawn) yielded a z-score of 2.9.
`CC(=O)c1cc(OC(=O)N2CCOCC2)ccc1OC(=O)N1CCOCC1` showed a z-score of -0.376.
As for `CCc1nc2cc(Cl)c(Cl)cc2[nH]1`, the figure is 2.
For `Cc1ccc(-n2[nH]c(C)c(C=Nc3ccc4[nH]c(=O)[nH]c4c3)c2=O)cc1`, the z-score turned out to be -0.443.
For `CCCCNC(=S)N/N=C/C1=CCC2CC1C2(C)C` (stereo not drawn) the value was 1.99; for `CC(C)NC(=O)c1cc2cc(Br)ccc2oc1=O`, -0.497; for `O=C(CSc1nnc(CN2CCOCC2)n1-c1ccc(Cl)cc1)Nc1cc(Cl)ccc1O`, -0.794.
Take `COC(=O)c1c(NC(=O)C2COc3ccccc3O2)sc2c1CCN(Cc1ccccc1)C2` (stereo not drawn): the z-score is 0.0786.
As for `O=C(c1ccc(O)cc1)c1ccc(Cl)cc1`, the figure is -0.563.
As for `C/C(=N\O)C(C)NC(=O)c1ccccc1` (stereo not drawn), the figure is 3.54 (active).
As for `O=C(COC(=O)C1=Cc2ccccc2OC1)NC1CCCC1`, the figure is -0.184; as for `Cc1ccsc1/C=N/Nc1nc(Cl)c(Cl)cc1Cl`, 0.292; as for `O=C(NCC1(c2ccccc2)CCCC1)c1ccc(Br)o1`, -0.309.
In the case of `COc1ccc2cc(C(=O)NCC(=O)O)sc(=O)c2c1OC`, the z-score was 3.42 (active).
Consider `Cc1c(Cl)cccc1-n1ccnc1SCC(=O)O`, for which the z-score was -0.317.
`COC(=O)C1CCN(S(C)(=O)=O)CC1` registered a z-score of -0.211.
Consider `COc1ccc(NC(=O)C2CCCN(S(=O)(=O)c3cccs3)C2)cc1OC` (stereo not drawn), for which the z-score was -0.257.
As for `Cc1nnc2n(Cc3ccccc3)c(=O)c3c4c(sc3n12)COC(C)(C)C4`, the figure is 0.198; as for `COc1ccc([C@@H]2Sc3cc(OC)ccc3N(CCN(C(C)C)C(C)C)C(=O)[C@H]2OC(C)=O)cc1`, 2.62.
For `CCc1ccc(NC(=O)CCn2c(=O)oc3ccccc32)cc1`, the z-score was 0.0251.
For `Cn1cccc1C(=O)N1CCN(c2cccc(C(F)(F)F)c2)CC1` the value was -0.386; for `O=C(CSc1nc2ccccc2[nH]1)NC1CCCc2ccccc21` (stereo not drawn), 2.41.
Consider `CCN(CC)CCN(Cc1cc2cc(C)ccc2[nH]c1=O)C(=S)NCc1ccco1`, for which the z-score is 0.381.
In the case of `CCOC(=O)c1nc2cc3n(c(C)c-2c1C)C(C)C(C)=C3C` (stereo not drawn), the z-score is -0.0669.
`Cc1cccc(-c2n[nH]c(=S)n2/N=C/c2ccc(C)o2)c1` registered a z-score of 0.433.
On to `CC(C)CNS(=O)(=O)c1ccc(OCC(=O)Nc2ccc3c(c2)OCO3)c(Cl)c1`, for which the z-score was -0.19.
As for `O=C(NCc1ccc2c(c1)OCO2)c1cc2ccccc2o1`, the figure is -0.522.
As for `C/C(=N\NC(=O)C(=O)Nc1cccc(C(F)(F)F)c1)c1ccc(Cl)s1`, the figure is 0.376; as for `Cc1ccc(NC(=O)CSc2nc3ccccc3c3nc(CCc4c(C)n[nH]c4C)nn23)cc1F`, -0.264; as for `C/C(CC(=O)Nc1cccc2c1CCCC2)=N\NC(=O)c1cccc2ccccc12`, -0.483.
In turn, `CC(=O)c1cccc(N(CC(=O)Nc2cccnc2)S(C)(=O)=O)c1` showed a z-score of 0.179.
For `COc1cc(CNc2ccc(N3CCCC3)cc2)ccc1OCc1ccccc1` the value was 3.82 (active); for `O=C(OCCN1C(=O)c2cccc3c(N4CCOCC4)ccc(c23)C1=O)c1ccc(Cl)cc1Cl`, -0.884; for `O=C(Nc1ccc(Cl)cc1)N1CCCN(Cc2ccccc2F)C1`, -0.218.
Turning to `O=C(NC(=S)N(Cc1ccccc1)Cc1ccccc1)c1ccccc1F`, the z-score is -1.15.
In turn, `Cn1c(=O)c2c(nc(SCc3ccccc3)n2Cc2ccc(Cl)cc2)n(C)c1=O` registered a z-score of -0.333.
As to `Oc1ccccc1N1CCN(c2ncccn2)CC1`, the z-score is 0.0492.
As for `O=C1N/C(=C\c2ccc(N3CCOCC3)c(F)c2)C(=O)N1Cc1ccccc1`, the figure is -0.434.
In turn, `COc1ccc(Nc2ncnc3c2cnn3Cc2ccccc2)cc1` yielded a z-score of -1.73.
`O=C(Cn1nc(Cl)nc1Cl)c1cc2ccccc2oc1=O`: the z-score is -0.931.
The compound `CCN(CC)S(=O)(=O)c1ccc(NCc2ccccc2)nc1` came in with a z-score of -0.962.
For `Cc1cc([N+](=O)[O-])cc(C)c1OCC(=O)N/N=C/c1ccc(OC(=O)c2ccccc2Br)cc1` the value was 2.41; for `COc1ccc(NC(=O)CSc2nc(N)c3cc4c(nc3n2)CCCC4)cc1`, -0.916; for `Cc1ccccc1C(=O)NNC(=O)CCC(=O)Nc1cccc(Cl)c1C`, -0.34.
`O=C(CCNS(=O)(=O)c1ccc2c(c1)CCC(=O)N2)NCc1cccnc1` had a z-score of -0.489.
For `Cc1sc2nc(C3CC3)nc(SCC(=O)NCc3ccco3)c2c1C` the value was 0.399.
Take `C=CCNC(=O)NC(=O)CSc1nc2cc([N+](=O)[O-])ccc2n1-c1cccc(C(F)(F)F)c1`: the z-score was found to be 2.75.
For `S=c1[nH]nc(-c2ccccn2)n1/N=C/c1ccccc1` the value was -0.194; for `Cc1ccc(S(=O)(=O)N(C)C)cc1NC(=O)CCNC(=O)c1ccccc1Cl`, -0.212.
